In PubChem BioAssay AID720504 (National Center for Advancing Translational Sciences (NCATS), 2013):
About 10,000 (2.8%) of roughly 360,000 compounds were called active. Another 4% or so got no clear call; they are omitted. Many of the other results were omitted from the sample, so actives are more common in it than they were. Unmarked numbers belong to inactive results. Calls follow the shape of the dose curve; as a rule, active = well fitted inhibition curve with a large enough effect; inconclusive = small, poorly fitted or top-dose-only effect; inactive = flat fitted curve, though single readings scatter.

Biological target: Serine/threonine-protein kinase PLK1 (Homo sapiens) (UniProt P53350)
Sequence (P53350 whole entry, looked up, the tested form may be a part): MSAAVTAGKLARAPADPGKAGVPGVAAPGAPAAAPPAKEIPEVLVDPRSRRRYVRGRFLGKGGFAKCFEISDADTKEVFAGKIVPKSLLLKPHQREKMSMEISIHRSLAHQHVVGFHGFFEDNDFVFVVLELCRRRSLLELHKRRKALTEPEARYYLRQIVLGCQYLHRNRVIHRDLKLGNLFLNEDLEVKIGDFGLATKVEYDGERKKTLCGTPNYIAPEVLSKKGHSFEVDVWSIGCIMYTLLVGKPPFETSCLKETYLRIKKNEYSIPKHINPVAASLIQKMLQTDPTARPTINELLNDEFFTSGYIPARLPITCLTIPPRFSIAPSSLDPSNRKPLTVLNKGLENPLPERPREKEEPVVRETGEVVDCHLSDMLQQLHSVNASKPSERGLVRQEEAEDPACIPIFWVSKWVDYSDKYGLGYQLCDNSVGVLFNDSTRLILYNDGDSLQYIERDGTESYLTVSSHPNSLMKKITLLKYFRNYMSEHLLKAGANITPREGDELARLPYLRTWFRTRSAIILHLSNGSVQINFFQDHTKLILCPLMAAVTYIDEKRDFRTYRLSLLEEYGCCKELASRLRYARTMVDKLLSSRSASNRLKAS
Test: qHTS for Inhibitors of PLK1-PDB (polo-like kinase 1 - polo-box domain): Primary Screen; also: nearly all actives have a fitted effect of over 65% in size; as to max response, negative = inhibition: series mostly up to about 57 µM
Settings: Plk1 PBD binding of FITC phosphopeptide, fluorescence polarization
% is scaled to controls: 0 for no effect and ±100 for the full control effect; potency is read from the fitted curve at half-maximal effect.

Going from CC(C)Cc1ccc(-c2cc3nc(NCc4cccc(Cl)c4)ccn3n2)cc1 to CCc1nc2ccc(C(=O)NCc3ccc(OC)cc3)cn2c1N(CC)Cc1cccc(Br)c1, the max response, negative = inhibition falls from -0.174% to -13.2%.

First: COc1ccc(C)cc1NC(=O)NCc1ccccn1
Second: CCOc1ccc(N2CC(C(=O)NCc3ccccn3)CC2=O)cc1 (centres undefined)
The max response, negative = inhibition of the first is lower: 3.53% for the first, 6.65% for the second.

Compared with CCCC(=O)N1CCC1(C)C(=O)NCc1ccc(SC)cc1 (centres undefined), CCCNC(=O)C1(C)CCN1C(=O)Cc1ccc(-c2ccccc2)cc1 (centres undefined) is lower in max response, negative = inhibition: 4.65% for the first, -9.86% for the second.

Compared with CO[C@@H]1CN(C)C(=O)c2cc(NC(=O)Nc3cc(F)ccc3F)ccc2OC[C@H](C)N(C(=O)c2ccccn2)C[C@@H]1C, O=C(CNC(=O)N1CC(=O)Nc2ccccc21)Nc1ccc(Br)cc1F is lower in max response, negative = inhibition: -4.19% for the first, -4.26% for the second.

First: Cc1cccc(C)c1NC(=O)COC(=O)c1c(C)nn(-c2ccccc2)c1C
Second: COc1ccc(CNC(=O)COC(=O)c2c(C)nn(-c3ccccc3)c2C)cc1OC
The max response, negative = inhibition of the first is higher: 2.85% for the first, -2.1% for the second.

First: Cc1ccc(F)c(S(=O)(=O)NC(=O)C2(C)CCN2C(=O)CCc2cccs2)c1 (centres undefined)
Second: CC1(C(=O)Nc2ccccc2Br)CCN1C(=O)CC1CC1 (centres undefined)
The max response, negative = inhibition of the first is higher: -3.35% for the first, -11.1% for the second.

Going from CCn1c(COc2ccc(OC)cc2)nnc1SCC(=O)Nc1cc(OC)ccc1OC to COc1ccc(OC)c(CN2C(=O)CCC2(C)c2nnnn2Cc2ccccc2)c1 (centres undefined), the max response, negative = inhibition rises from -3.02% to -0.666%.

First: CCSc1nc(O)c(C(c2cccc(OC)c2)c2c(O)nc(SCC)[nH]c2=O)c(=O)[nH]1
Second: COc1cccc(NC(=O)CCNS(=O)(=O)c2ccc3c(c2)oc(=O)n3C)c1
The max response, negative = inhibition of the first is lower: -21.7% for the first, -5.8% for the second.

Compared with Cc1cccc(C(=O)NC2CCN(CC(=O)Nc3cccc(Cl)c3)CC2)c1, Cn1cc(CNC(=O)c2ccc(OC3CCN(Cc4ccccn4)CC3)cc2)cn1 is higher in max response, negative = inhibition: -8.54% for the first, -5.74% for the second.

Going from COc1ccc([C@H]2C[C@@H](n3cc(COC(=O)c4ccccc4)nn3)[C@H](O)CN2C(=O)c2cccs2)cc1 to CN(CCc1ccccn1)C(=O)c1ccc(OC2CCN(Cc3ccccn3)CC2)cc1, the max response, negative = inhibition rises from -9.99% to 5.54%.

First: COc1cccc(CNc2nc3cc(-c4csc5ccccc45)sc3c(=O)n2C)c1
Second: Cc1ccc(C)c(C(O)c2ncc(-c3cccc4ccccc34)[nH]2)c1 (centres undefined)
The max response, negative = inhibition of the first is higher: -2.77% for the first, -3.49% for the second.

Going from Cc1ccc(NC(=O)CCNS(=O)(=O)c2ccc3c(c2)oc(=O)n3C)cc1C to CC(=O)C1=CCC(c2ccccc2)N(S(=O)(=O)c2ccc(C)cc2)C1 (centres undefined), the max response, negative = inhibition falls from 0.556% to -15.4%.

Going from N#CCCN1CCN(S(=O)(=O)c2ccc(S(=O)(=O)N3CCCC3)cc2)CC1 to N#Cc1cccc(CN2CCC(=O)N(CCO)CC2)c1, the max response, negative = inhibition falls from -6.31% to -6.69%.

Compared with COC(=O)c1ccc(COC(=O)c2c(C)nn(Cc3ccccc3Cl)c2Cl)o1, COC(=O)c1ccc2nc(-c3ccc(C)cc3)c(Cc3ccc(OC)cc3C)n2c1 is higher in max response, negative = inhibition: -10.8% for the first, -3.95% for the second.

Going from CC(C)c1ccc(C(=O)OC2CCOC2=O)cc1 (centres undefined) to COC(=O)c1ccc(NC(=S)NN2CCOCC2)cc1, the max response, negative = inhibition rises from -4.1% to -1.75%.

Compared with N#Cc1ccc(-c2nc3c(Cl)cc(C(F)(F)F)cn3c2Cc2ccccc2C(F)(F)F)cc1, Cc1ccc(S(=O)(=O)N2C[C@H]3C(=O)C[C@@H](c4cccc5ccccc45)N(S(=O)(=O)c4ccc(C)cc4)[C@H]3C[C@H]2c2ccc(Cl)cc2)cc1 is lower in max response, negative = inhibition: 1.56% for the first, -18.3% for the second.

First: O=C(N/N=C/c1cc2c(cc1Br)OCO2)C1COc2ccccc2O1 (centres undefined)
Second: O=C(/C=C/c1cc2c(cc1Br)OCO2)NCc1ccc(Cl)cc1
The max response, negative = inhibition of the first is higher: 6.15% for the first, -5.95% for the second.

Compared with O=C(NCc1ccc2c(c1)OCO2)c1cc(F)c(F)cc1Cl, COc1cc(OC)c(C(=O)NCc2ccc3c(c2)OCO3)cc1OC is lower in max response, negative = inhibition: -7.37% for the first, -15% for the second.

Compared with CC1(C(=O)NCc2ccco2)Cc2c(-c3ccc4c(c3)OCO4)ccnc2O1 (centres undefined), O=C(Nc1ccc(S(=O)(=O)Nc2ncccn2)cc1)C12CC3CC(CC(C3)C1)C2 is lower in max response, negative = inhibition: -5.07% for the first, -7.71% for the second.

Compared with CCCNC(=O)C[C@@H]1CC[C@@H]2[C@H](COC[C@H](O)CN2C(=O)c2cc(Cl)cc(Cl)c2)O1, CCCCCCNC(=O)O[C@H]1CN(C(=O)OC(C)C)N(C(=O)OC(C)C)[C@@H]2CN(S(=O)(=O)c3ccc(C)cc3)C[C@]12O is lower in max response, negative = inhibition: -0.764% for the first, -12.5% for the second.

First: Cc1cccc(S(=O)(=O)N(C)C[C@H]2OCc3cnnn3CCCC(=O)N([C@@H](C)CO)C[C@H]2C)c1
Second: CCN(C(=O)CSc1cccc[n+]1[O-])c1ccccc1
The max response, negative = inhibition of the first is lower: -16.9% for the first, 4.89% for the second.

Molecule O=C(CSc1cccc[n+]1[O-])NCCCc1ccccc1 has a max response, negative = inhibition of -10.9%.

With COc1ccc(NC(=O)C2C3C=CC(C3)C2C(=O)NCc2ccccn2)c(OC)c1 (centres undefined) the Potency was 26.7 µM (active).
Cc1nn(-c2ccccc2)c(C)c1C(=O)OCC(=O)NC(=O)NC1CCCCC1 was tested, and the Potency was 21.2 µM (active).
With CCn1c(SC)nc(O)c(C(c2ccc(OC)c(O)c2)c2c(O)nc(SC)n(CC)c2=O)c1=O the Potency was 16.8 µM (active).
For Cn1c(=O)oc2cc(S(=O)(=O)NCCC(=O)NCc3ccccc3Cl)ccc21, the Potency was 23.8 µM (active).
CC(C)(C)c1cc(CN2CCN(CCC#N)CC2)cc(C(C)(C)C)c1O was tested, and the Potency was 8.44 µM (active).
For Cc1nn(Cc2ccccc2)c(Cl)c1C(=O)OC1CCOC1=O (centres undefined), the Potency was 21.2 µM (active).
O=C(O)CC/C(=C\c1cc2c(cc1Br)OCO2)c1nc2ccccc2s1 was tested, and the Potency was 23.8 µM (active).
For Cc1nc2c(C(=O)NCc3ccc4c(c3)OCO4)c[nH]n2c(=O)c1Cc1ccccc1F, the Potency was 21.2 µM (active).
With Cc1nn(C)c(C)c1C(C)NC(=O)c1ccc(OC2CCN(Cc3ccccn3)CC2)cc1 (centres undefined) the Potency was 2.12 µM (active).
COC(=O)c1ccc(NC(=O)C23CC4CC(C2)CC(n2cnc(Cl)n2)(C4)C3)cc1 was tested, and the Potency was 23.8 µM (active).
For O=C(CSc1cccc[n+]1[O-])c1ccc(-c2ccccc2)cc1, the Potency was 23.8 µM (active).
